# Experimental data reported in PubChem BioAssay (NCATS).
# Several values for one entry are separate records, joined by “and”; a condition that tells them apart may be missing. Equal values may be shown once. Records with an inconclusive call do not appear. Entries that show only a call come without a potency. Activity calls are given as the source filed them. The call rests on the fitted dose curve; in most records, active means well fitted curve in the direction sought with a large enough effect; inconclusive means small, poorly fitted or top-dose-only effect, or another doubt; inactive means no such curve, though single readings can be large; an effect the other way counts as inactive or inconclusive.
# How the values were obtained:
# [1] = qHTS of pediatric cancer cell lines to identify multiple opportunities for drug repurposing: Primary screen for BT-12 cells (AID 1347101); further: nearly all actives have a fitted effect of over 25% in size; further: potency means the concentration at half of the fitted maximal effect
# Summary of the method: (§1)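 Cells (500-1,000/well) rested 5 h, then received compounds for 48 h; metabolically active cells were measured by CellTiter-Glo luminescence. Final concentrations spanned up to 46 µM (MIPE, 11-point) or 0.59 nM-46 µM (NPC, 8-point) in primary screens, 11-point in follow-ups.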
# [2] = qHTS of pediatric cancer cell lines to identify multiple opportunities for drug repurposing: Primary screen for Rh18 cells (AID 1347102); further: nearly all actives have a fitted effect of over 65% in size; further: potency means the concentration at half of the fitted maximal effect
# Summary of the method: as §1
# [3] = qHTS of pediatric cancer cell lines to identify multiple opportunities for drug repurposing: Primary screen for OHS-50 cells (AID 1347103); further: nearly all actives have a fitted effect of over 40% in size; further: potency means the concentration at half of the fitted maximal effect
# Summary of the method: as §1
# [4] = qHTS of pediatric cancer cell lines to identify multiple opportunities for drug repurposing: Primary screen for RD cells (AID 1347104); further: nearly all actives have a fitted effect of over 55% in size; further: potency means the concentration at half of the fitted maximal effect
# Summary of the method: (§2)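 ATP-based luminescence (CellTiter-Glo) quantifies viability after a 48-hour exposure. Compounds are dosed across 8 or 11 final concentrations; DMSO and 2.3 µM bortezomib serve as controls.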
# [5] = qHTS of pediatric cancer cell lines to identify multiple opportunities for drug repurposing: Primary screen for MG 63 (6-TG R) cells (AID 1347105); further: nearly all actives have a fitted effect of over 50% in size; further: potency means the concentration at half of the fitted maximal effect
# Summary of the method: as §2
# [6] = qHTS of pediatric cancer cell lines to identify multiple opportunities for drug repurposing: Primary screen for control Hh wild type fibroblast cells (AID 1347106); further: nearly all actives have a fitted effect of over 55% in size; further: potency means the concentration at half of the fitted maximal effect
# Summary of the method: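 Viability after 48 h compound treatment at 37C, 500-1,000 cells/well, read as ATP luminescence with CellTiter-Glo. Primary screens used 11-point (MIPE, 0.78 nM-46 µM) or 8-point (NPC, 0.59 nM-46 µM) final concentrations; follow-up screens used 11-point dilutions.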
# [7] = qHTS of pediatric cancer cell lines to identify multiple opportunities for drug repurposing: Primary screen for Rh30 cells (AID 1347107); further: series mostly up to about 46 µM; nearly all actives have a fitted effect of over 75% in size
# Summary of the method: as §1
# [8] = qHTS of pediatric cancer cell lines to identify multiple opportunities for drug repurposing: Primary screen for Rh41 cells (AID 1347108);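 further: series mostly up to about 46 µM; luminescence drop marks cytotoxic hits; nearly all actives have a fitted effect of over 70% in size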
# Summary of the method: as §2
# [9] = qHTS of pediatric cancer cell lines to identify multiple opportunities for drug repurposing: Confirmatory screen for NB1643 cells (AID 1347109); further: nearly all actives have a fitted effect of over 45% in size; further: potency means the concentration at half of the fitted maximal effect
# Summary of the method: as §1
# [10] = qHTS of pediatric cancer cell lines to identify multiple opportunities for drug repurposing: Confirmatory screen for A673 cells (AID 1347110);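 further: potency means the concentration at half of the fitted maximal effect; cells exposed to compound for 48 h before the viability read; nearly all actives have a fitted effect of over 65% in size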
# Summary of the method: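 Viability was read as ATP luminescence (CellTiter-Glo) after 48 h of compound exposure at 37 C in A673 cells seeded at 500-1,000/well. Titrations reached 46 uM final, with 11 points in the confirmatory screen. Concentration-response curves were fitted directly.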
Structure (SMILES),Potency [1],Potency [2],Potency [3],Potency [4],Potency [5],Potency [6],outcome [7],Potency [8],Potency [9],Potency [10]
C[C@H]1c2cccc(O)c2C(O)=C2C(=O)[C@]3(O)C(O)=C(C(N)=O)C(=O)[C@@H](N(C)C)[C@@H]3[C@@H](O)[C@@H]21,24.3 µM (active),inactive,inactive,inactive,inactive,inactive,inactive,–,–,–
NCCc1cnc[nH]1,inactive,inactive,inactive,inactive,inactive,inactive,inactive,–,–,–
Nc1ccn([C@H]2CC[C@@H](CO)O2)c(=O)n1,inactive,inactive,inactive,inactive,inactive,inactive,inactive,inactive,–,–
Cc1cnc(C(=O)NCCc2ccc(S(=O)(=O)NC(=O)NC3CCCCC3)cc2)cn1,inactive,inactive,inactive,inactive,inactive,inactive,inactive,inactive,–,–
COc1ccccc1N1CCN(CC(O)COc2cccc3ccccc23)CC1 (stereo not given),inactive,inactive,15.5 µM (active),inactive,inactive,inactive,inactive,–,–,–
CN(C)C(=N)N=C(N)N,inactive,inactive,inactive,inactive,inactive,inactive,inactive,inactive,–,–
C[C@@H]1CC(=O)NN=C1c1ccc(NN=C(C#N)C#N)cc1,21.9 µM (active) and 27.6 µM (active) and 24.3 µM (active),inactive,21.7 µM (active),29.6 µM (active),10.6 µM (active),inactive,inactive,–,–,–
CC1(C)O[C@H]2CC(=O)OC[C@]23[C@H]2CC[C@@]4(C)[C@H](c5ccoc5)OC(=O)[C@H]5O[C@]54[C@]2(C)C(=O)C[C@@H]13,inactive,inactive,inactive,inactive,inactive,inactive,inactive,inactive,–,–
CCOC(=O)Nc1ccc(NCc2ccc(F)cc2)nc1N,inactive,inactive,inactive,inactive,inactive,inactive,inactive,–,–,–
CC[N+](CC)(CC)CCOc1cccc(OCC[N+](CC)(CC)CC)c1OCC[N+](CC)(CC)CC,inactive,inactive,inactive,inactive,inactive,inactive,inactive,–,–,–
Cc1ccccc1N1C(=O)c2cc(S(N)(=O)=O)c(Cl)cc2NC1C (stereo not given),inactive,inactive,inactive,inactive,inactive,inactive,inactive,inactive,–,–
COC(=O)Nc1nc2ccc(C(=O)c3cccs3)cc2[nH]1,19.3 nM (active) and 347 nM (active),inactive,8.6 nM (active) and 309 nM (active),–,–,inactive,inactive,–,0.522 µM (active),0.147 µM (active)
CC(C)NCC(O)COc1ccc(CCOCC2CC2)cc1 (stereo not given),inactive,inactive,inactive,inactive,inactive,inactive,inactive,inactive,–,–
CC(C)Cc1ccc(C(C)C(=O)O)cc1 (stereo not given),inactive,inactive,inactive,inactive,inactive,inactive,inactive,–,inactive,6.57 µM (active)
Cc1ccc(C(=O)Nc2ccc(S(=O)(=O)O)c3cc(S(=O)(=O)O)cc(S(=O)(=O)O)c23)cc1NC(=O)c1cccc(NC(=O)Nc2cccc(C(=O)Nc3cc(C(=O)Nc4ccc(S(=O)(=O)O)c5cc(S(=O)(=O)O)cc(S(=O)(=O)O)c45)ccc3C)c2)c1,inactive,inactive,inactive,inactive,inactive,inactive,inactive,inactive,–,–
COc1ccc(C2CNC(=O)C2)cc1OC1CCCC1 (stereo not given),inactive,inactive,inactive,inactive,inactive,inactive,inactive,inactive,–,–
Clc1ccc2nsnc2c1NC1=NCCN1,inactive,inactive,inactive,inactive,inactive,inactive,inactive,–,26.1 µM (active),–
COc1ccc2[nH]cc(CCNC(C)=O)c2c1,inactive,inactive,inactive,inactive,inactive,inactive,inactive,inactive,–,–
Clc1ccc2c(c1)C(N1CCNCC1)=Nc1ccccc1O2,inactive,inactive,inactive,inactive,inactive,inactive,inactive,inactive,–,–
O=C1c2c(O)ccc(O)c2C(=O)c2c(NCCNCCO)ccc(NCCNCCO)c21,1.72 µM (active) and 490 nM (active),2.09 µM (active) and 2.37 µM (active),344 nM (active) and 49 nM (active),4.69 µM (active) and 6.68 µM (active),0.372 µM (active),13.3 µM (active),–,–,0.369 µM (active),0.147 µM (active)
CCCCc1oc2ccccc2c1C(=O)c1cc(I)c(OCCN(CC)CC)c(I)c1,4.32 µM (active) and 21.9 µM (active),16.6 µM (active),5.44 µM (active) and 11 µM (active),26.4 µM (active) and 26.6 µM (active),–,inactive,inactive,–,44.7 µM (active),56.2 µM (active)
CC1COc2c(N3CCN(C)CC3)c(F)cc3c(=O)c(C(=O)O)cn1c23 (stereo not given),inactive,inactive,inactive,inactive,inactive,inactive,inactive,inactive,–,–
